Laboratory results as given in the supplement of paper PMC10849652.
Of roughly 7,900 targets only a part is listed; those with a hit were picked by preference. About 0.6% of all pairs of compound and target were hits. A number with no mark means an inactive call.

Legend:
Assay in all cases: log2 fold change, soluble protein after heating vs DMSO (PISA); higher = thermal stabilisation; K562 cells, 10 uM, 30 min; active = over 0.2 and 3.5 SD of the protein, either way, in both replicates (recomputed)
[1] = compound: COC1=CC=C(C=C1)CN2C=CC3=C2C=C(C=C3)C(=O)NO
Procedure, shortened: (§1)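 Values are thermal stability changes relative to control samples and are taken from duplicates. They are stated as log2 fold changes. Before quantification by TMTpro 16plex LC-MS/MS with equalised channel sums, K562 cells at 2×10^6 cells/mL were treated with 10 μM compound for 30 min, heated in aliquots for 3 min across 48°C-58°C, pooled, extracted in PBS with 0.5% NP-40 at 4°C, and centrifuged at 21,000xg for 90 min to give the soluble supernatant.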

filanesib = compound: CON(C)C(=O)N1N=C(c2cc(F)ccc2F)S[C@@]1(CCCN)c1ccccc1 [filanesib]
Procedure, shortened: as §1

zotarolimus = compound: CO[C@H]1C[C@@H]2CC[C@@H](C)[C@@](O)(O2)C(=O)C(=O)N2CCCC[C@H]2C(=O)O[C@H]([C@H](C)C[C@@H]2CC[C@H](n3cnnn3)[C@H](OC)C2)CC(=O)[C@H](C)/C=C(\C)[C@@H](O)[C@@H](OC)C(=O)[C@H](C)C[C@H](C)/C=C/C=C/C=C/1C [zotarolimus]
Procedure, shortened: as §1

idasanutlin = compound: COc1cc(C(=O)O)ccc1NC(=O)[C@@H]1N[C@@H](CC(C)(C)C)[C@](C#N)(c2ccc(Cl)cc2F)[C@H]1c1cccc(Cl)c1F [idasanutlin]
Procedure, shortened: as §1

[2] = compound: CS(=O)(=O)c1ccc(-c2cnc(N)c(C(=O)Nc3ccccc3)n2)cc1
Procedure, shortened: as §1

crizotinib = compound: C[C@@H](Oc1cc(-c2cnn(C3CCNCC3)c2)cnc1N)c1c(Cl)ccc(F)c1Cl [crizotinib]
Procedure, shortened: as §1

[3] = compound: C[C@@H]1COCCN1C2=NC(=NC(=C2)C3(CC3)S(=O)(=O)C)C4=C5C=CNC5=CC=C4
Procedure, shortened: as §1

[4] = compound: C[C@H](C1=CC=C(C=C1)C(=O)NC2=C3C=CNC3=NC=C2)N
Procedure, shortened: as §1

tozasertib = compound: Cc1cc(Nc2cc(N3CCN(C)CC3)nc(Sc3ccc(NC(=O)C4CC4)cc3)n2)n[nH]1 [tozasertib]
Procedure, shortened: as §1

doramapimod = compound: Cc1ccc(-n2nc(C(C)(C)C)cc2NC(=O)Nc2ccc(OCCN3CCOCC3)c3ccccc23)cc1 [doramapimod]
Procedure, shortened: as §1

alisertib = compound: COc1cc(Nc2ncc3c(n2)-c2ccc(Cl)cc2C(c2c(F)cccc2OC)=NC3)ccc1C(=O)O [alisertib]
Procedure, shortened: as §1

[5] = compound: COc1cc2nc(-c3cc(F)ccc3O)nc(N[C@@H]3CNC[C@H]3C(C)(C)O)c2cc1OC
Procedure, shortened: as §1

gefitinib = compound: COc1cc2ncnc(Nc3ccc(F)c(Cl)c3)c2cc1OCCCN1CCOCC1 [gefitinib]
Procedure, shortened: as §1

[6] = compound: COc1cccc2cc(-c3nc([C@H]4CC[C@H](C(=O)O)CC4)n4ncnc(N)c34)[nH]c12
Procedure, shortened: as §1

lapatinib = compound: CS(=O)(=O)CCNCc1ccc(-c2ccc3ncnc(Nc4ccc(OCc5cccc(F)c5)c(Cl)c4)c3c2)o1 [lapatinib]
Procedure, shortened: as §1

pictilisib = compound: CS(=O)(=O)N1CCN(Cc2cc3nc(-c4cccc5[nH]ncc45)nc(N4CCOCC4)c3s2)CC1 [pictilisib]
Procedure, shortened: as §1

duvelisib = compound: C[C@H](Nc1ncnc2nc[nH]c12)c1cc2cccc(Cl)c2c(=O)n1-c1ccccc1 [duvelisib]
Procedure, shortened: as §1

gandotinib = compound: Cc1cc(Nc2cc(CN3CCOCC3)c3nc(C)c(Cc4ccc(Cl)cc4F)n3n2)n[nH]1 [gandotinib]
Procedure, shortened: as §1

[7] = compound: Cc1cc(SCc2sc(-c3ccc(C(F)(F)F)cc3)nc2C)ccc1OCC(=O)O
Procedure, shortened: as §1

ispinesib = compound: Cc1ccc(C(=O)N(CCCN)[C@@H](c2nc3cc(Cl)ccc3c(=O)n2Cc2ccccc2)C(C)C)cc1 [ispinesib]
Procedure, shortened: as §1

Chain of UniProt P54652 (P54652 whole entry, looked up): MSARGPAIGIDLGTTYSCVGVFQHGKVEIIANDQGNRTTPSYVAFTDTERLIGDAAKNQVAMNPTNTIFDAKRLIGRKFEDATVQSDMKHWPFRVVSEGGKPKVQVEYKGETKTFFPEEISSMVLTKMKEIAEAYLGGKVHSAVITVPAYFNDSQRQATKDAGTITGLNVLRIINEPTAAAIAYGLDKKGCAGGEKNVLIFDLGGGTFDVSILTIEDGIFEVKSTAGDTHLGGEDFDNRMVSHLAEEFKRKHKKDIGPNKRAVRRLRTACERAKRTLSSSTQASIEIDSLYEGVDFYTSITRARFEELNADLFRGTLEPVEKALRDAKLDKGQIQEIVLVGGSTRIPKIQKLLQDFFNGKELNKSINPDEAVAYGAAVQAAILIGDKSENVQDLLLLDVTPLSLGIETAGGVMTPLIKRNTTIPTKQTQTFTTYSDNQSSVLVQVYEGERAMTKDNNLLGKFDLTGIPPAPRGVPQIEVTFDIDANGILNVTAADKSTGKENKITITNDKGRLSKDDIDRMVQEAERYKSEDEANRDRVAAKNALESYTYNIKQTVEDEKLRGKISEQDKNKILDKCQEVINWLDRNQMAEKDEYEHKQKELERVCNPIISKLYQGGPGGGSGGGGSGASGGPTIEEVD
Chain of UniProt A6NDN3 (A6NDN3 whole entry, looked up): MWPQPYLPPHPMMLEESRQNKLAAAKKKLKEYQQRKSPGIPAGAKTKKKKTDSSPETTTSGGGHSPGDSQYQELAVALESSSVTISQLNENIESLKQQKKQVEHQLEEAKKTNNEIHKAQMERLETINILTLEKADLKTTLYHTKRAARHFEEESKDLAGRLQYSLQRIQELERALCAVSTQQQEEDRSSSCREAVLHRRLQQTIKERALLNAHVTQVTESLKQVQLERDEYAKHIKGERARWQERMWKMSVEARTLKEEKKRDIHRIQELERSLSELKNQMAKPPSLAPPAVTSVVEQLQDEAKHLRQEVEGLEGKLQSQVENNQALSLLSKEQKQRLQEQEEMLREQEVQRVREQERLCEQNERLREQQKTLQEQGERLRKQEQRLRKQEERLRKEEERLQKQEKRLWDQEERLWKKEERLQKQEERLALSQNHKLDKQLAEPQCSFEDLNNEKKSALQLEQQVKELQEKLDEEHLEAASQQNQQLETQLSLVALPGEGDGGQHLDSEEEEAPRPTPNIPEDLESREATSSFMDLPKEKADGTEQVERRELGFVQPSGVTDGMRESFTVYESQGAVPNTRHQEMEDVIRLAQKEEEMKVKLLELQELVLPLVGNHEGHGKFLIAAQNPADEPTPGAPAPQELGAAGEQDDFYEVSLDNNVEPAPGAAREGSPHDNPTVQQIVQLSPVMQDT
Chain of UniProt Q53R41 (Q53R41 whole entry, looked up): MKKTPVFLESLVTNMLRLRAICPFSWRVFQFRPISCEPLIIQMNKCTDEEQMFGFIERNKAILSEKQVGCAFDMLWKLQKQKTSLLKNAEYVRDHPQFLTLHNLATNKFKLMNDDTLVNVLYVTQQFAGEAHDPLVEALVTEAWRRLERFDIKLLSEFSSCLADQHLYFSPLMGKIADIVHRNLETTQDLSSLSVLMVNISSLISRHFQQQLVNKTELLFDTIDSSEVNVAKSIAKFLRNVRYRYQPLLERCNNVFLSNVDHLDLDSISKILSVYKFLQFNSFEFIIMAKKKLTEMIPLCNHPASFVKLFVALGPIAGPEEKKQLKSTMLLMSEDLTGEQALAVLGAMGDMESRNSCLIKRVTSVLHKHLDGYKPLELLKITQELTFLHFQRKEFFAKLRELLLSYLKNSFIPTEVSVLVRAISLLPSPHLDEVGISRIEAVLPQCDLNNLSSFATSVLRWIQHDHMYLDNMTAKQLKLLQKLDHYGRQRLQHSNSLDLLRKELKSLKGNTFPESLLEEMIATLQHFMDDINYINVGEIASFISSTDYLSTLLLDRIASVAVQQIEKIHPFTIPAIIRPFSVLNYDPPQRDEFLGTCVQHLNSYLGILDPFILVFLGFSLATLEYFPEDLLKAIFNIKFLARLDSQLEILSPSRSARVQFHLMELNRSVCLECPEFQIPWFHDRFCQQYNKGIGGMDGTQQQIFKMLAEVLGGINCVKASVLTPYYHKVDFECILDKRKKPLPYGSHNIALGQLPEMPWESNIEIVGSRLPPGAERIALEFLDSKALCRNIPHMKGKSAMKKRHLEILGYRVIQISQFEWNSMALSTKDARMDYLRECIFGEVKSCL
Chain of UniProt Q9UK97 (Q9UK97 whole entry, looked up): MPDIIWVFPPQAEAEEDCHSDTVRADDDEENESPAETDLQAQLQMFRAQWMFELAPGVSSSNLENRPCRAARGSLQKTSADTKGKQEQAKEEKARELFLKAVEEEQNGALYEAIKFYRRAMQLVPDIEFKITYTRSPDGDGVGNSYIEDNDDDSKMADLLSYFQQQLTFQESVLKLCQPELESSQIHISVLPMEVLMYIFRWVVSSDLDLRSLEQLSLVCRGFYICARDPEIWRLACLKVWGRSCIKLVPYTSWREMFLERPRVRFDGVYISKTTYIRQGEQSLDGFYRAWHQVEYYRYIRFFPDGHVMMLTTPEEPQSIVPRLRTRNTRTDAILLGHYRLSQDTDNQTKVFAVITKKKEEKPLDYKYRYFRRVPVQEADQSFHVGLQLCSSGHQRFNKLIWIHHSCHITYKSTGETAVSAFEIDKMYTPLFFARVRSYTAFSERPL
Chain of UniProt Q13227 (Q13227 whole entry, looked up): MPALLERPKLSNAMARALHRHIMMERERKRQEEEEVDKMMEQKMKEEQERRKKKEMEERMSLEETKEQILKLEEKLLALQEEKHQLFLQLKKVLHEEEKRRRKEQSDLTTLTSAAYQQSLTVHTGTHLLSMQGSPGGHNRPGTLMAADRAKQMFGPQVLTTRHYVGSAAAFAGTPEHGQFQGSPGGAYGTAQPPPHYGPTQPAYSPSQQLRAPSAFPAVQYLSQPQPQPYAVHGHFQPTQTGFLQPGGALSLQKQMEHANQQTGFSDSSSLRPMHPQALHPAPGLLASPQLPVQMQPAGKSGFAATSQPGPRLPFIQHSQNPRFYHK
Chain of UniProt Q8WUI4 (Q8WUI4 whole entry, looked up): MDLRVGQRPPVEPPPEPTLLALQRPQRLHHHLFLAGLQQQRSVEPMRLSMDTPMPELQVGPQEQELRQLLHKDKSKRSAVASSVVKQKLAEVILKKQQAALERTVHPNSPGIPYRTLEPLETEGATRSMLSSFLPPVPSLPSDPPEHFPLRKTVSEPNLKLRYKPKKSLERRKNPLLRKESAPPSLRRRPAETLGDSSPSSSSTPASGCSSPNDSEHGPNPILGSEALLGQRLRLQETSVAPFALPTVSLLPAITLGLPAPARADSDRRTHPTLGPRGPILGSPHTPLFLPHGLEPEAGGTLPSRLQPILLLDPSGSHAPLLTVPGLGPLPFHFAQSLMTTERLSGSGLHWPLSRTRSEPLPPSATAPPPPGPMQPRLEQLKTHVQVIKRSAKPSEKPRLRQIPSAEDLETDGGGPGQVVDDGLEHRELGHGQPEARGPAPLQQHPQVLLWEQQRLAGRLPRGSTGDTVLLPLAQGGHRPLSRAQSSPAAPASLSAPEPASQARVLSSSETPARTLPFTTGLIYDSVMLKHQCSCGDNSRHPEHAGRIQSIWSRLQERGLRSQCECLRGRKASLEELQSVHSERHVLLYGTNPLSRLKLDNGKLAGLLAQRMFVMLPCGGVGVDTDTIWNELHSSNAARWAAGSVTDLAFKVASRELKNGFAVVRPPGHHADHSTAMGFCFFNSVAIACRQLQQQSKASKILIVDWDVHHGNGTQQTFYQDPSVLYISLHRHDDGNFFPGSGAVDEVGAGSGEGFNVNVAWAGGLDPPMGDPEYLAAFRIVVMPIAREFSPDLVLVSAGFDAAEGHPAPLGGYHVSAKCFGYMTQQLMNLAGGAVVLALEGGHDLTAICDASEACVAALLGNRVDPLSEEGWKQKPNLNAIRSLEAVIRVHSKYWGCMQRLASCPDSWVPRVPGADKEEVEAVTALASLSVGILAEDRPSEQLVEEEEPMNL
Chain of UniProt I6L899 (I6L899 whole entry, looked up): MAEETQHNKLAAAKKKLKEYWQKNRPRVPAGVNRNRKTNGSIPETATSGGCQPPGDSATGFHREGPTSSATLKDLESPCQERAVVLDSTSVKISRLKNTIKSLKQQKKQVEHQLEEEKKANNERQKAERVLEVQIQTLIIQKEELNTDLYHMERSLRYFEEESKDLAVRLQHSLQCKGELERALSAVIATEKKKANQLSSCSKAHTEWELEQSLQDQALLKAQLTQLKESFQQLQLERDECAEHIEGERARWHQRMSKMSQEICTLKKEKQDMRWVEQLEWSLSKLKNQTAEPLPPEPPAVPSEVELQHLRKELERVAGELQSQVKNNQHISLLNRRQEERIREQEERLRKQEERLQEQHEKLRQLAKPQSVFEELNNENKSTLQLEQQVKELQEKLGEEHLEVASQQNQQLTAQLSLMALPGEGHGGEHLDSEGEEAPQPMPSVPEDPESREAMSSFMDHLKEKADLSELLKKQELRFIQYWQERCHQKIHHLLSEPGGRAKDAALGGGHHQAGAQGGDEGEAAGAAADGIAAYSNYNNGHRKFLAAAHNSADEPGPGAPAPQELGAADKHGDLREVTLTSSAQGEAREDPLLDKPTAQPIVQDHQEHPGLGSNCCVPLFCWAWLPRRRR
Chain of UniProt Q9Y324 (Q9Y324 whole entry, looked up): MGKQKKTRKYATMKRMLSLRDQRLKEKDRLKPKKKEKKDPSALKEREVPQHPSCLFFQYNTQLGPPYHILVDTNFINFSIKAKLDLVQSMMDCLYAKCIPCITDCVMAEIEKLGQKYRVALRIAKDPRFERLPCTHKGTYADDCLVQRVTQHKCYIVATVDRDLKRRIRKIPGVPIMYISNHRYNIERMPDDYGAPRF
Chain of UniProt P01344 (P01344 whole entry, looked up): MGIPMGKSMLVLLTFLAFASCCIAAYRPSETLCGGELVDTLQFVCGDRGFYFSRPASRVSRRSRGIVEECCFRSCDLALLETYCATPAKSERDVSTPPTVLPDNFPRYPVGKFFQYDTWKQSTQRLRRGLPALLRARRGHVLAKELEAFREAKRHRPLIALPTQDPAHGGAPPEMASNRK

Target	log2 fold change [1]	log2 fold change (filanesib)	log2 fold change (zotarolimus)	log2 fold change (idasanutlin)	log2 fold change [2]	log2 fold change (crizotinib)	log2 fold change [3]	log2 fold change [4]	log2 fold change (tozasertib)	log2 fold change (doramapimod)	log2 fold change (alisertib)	log2 fold change [5]	log2 fold change (gefitinib)	log2 fold change [6]	log2 fold change (lapatinib)	log2 fold change (pictilisib)	log2 fold change (duvelisib)	log2 fold change (gandotinib)	log2 fold change [7]	log2 fold change (ispinesib)
GREB1 (UniProt Q4ZG55)	0.448	0.074	0.07	-0.023	0.121	0.163	-0.046	0.12	-0.171	-0.007	–	–	–	–	–	–	–	–	–	–
FAT1 (UniProt Q14517)	0.098	0.097	-0.08	–	0.027	0.061	-0.054	0.144	-0.124	-0.435 (active)	-0.267	0.027	0.023	-0.098	0.029	0.041	0.026	0.061	0.009	-0.096
H3-3A (UniProt P84243)	–	-0.187	0.009	–	0.082	–	–	0.038	-0.066	–	0.098	0.179	0.035	-0.062	-0.042	–	-0.184	–	0.106	–
IFNGR1 (UniProt P15260)	–	0.091	-0.067	0.105	0.135	–	-0.1	0.068	-0.19	–	-0.09	0.207	0.097	0.143	-0.058	-0.085	-0.059	-0.053	-0.162	-0.041
GPNMB (UniProt Q14956)	–	–	–	–	–	–	-0.151	–	–	–	–	–	–	–	–	–	–	–	–	–
HBZ, A0A494C057	–	–	–	–	–	–	–	–	–	–	1.67	–	0.151	0.009	–	–	–	–	–	–
FASTKD1 (UniProt Q53R41)	-0.037	-0.011	-0.192	-0.028	0.097	0.001	0.097	-0.027	-0.253	0.037	–	–	0.473	–	–	0.127	0.035	-0.284	0.12	-0.013
FCF1 (UniProt Q9Y324)	-0.026	0.405	–	–	0.06	-0.054	-0.225	–	0.021	0.244	-0.272	0.1	–	-0.299	0.157	-0.262	-0.592	0.155	0.103	-0.095
GOLGA8R (UniProt I6L899)	0.591 (active)	–	-0.027	0.022	–	-0.009	–	-0.059	-0.033	0.108	–	0.345	–	–	-0.093	0.01	0.242	0.324	-0.067	-0.038
HSPA2 (UniProt P54652)	-0.103	0.026	–	0.032	0.011	0.123	–	–	–	-0.003	-0.077	–	0.005	0.076	–	–	–	–	–	-0.025
HNRNPK isoform 3 (UniProt P61978)	-0.025	0.077	–	–	-0.056	-0.009	-0.237	–	0.004	0.05	-0.063	–	-0.066	0.005	–	0.057	0.038	-0.082	-0.037	0.014
HDAC7 isoform 5 (UniProt Q8WUI4)	–	0.121	0.054	0.024	-0.027	-0.013	0.016	-0.281 (active)	-0.03	-0.018	-0.075	0.075	-0.015	0.046	0.071	-0.004	0.008	0.011	0.028	0.185
GNL3 (UniProt Q9BVP2)	–	-0.038	-0.012	-0.212	0.126	–	-0.009	0.065	-0.079	–	-0.12	–	0.067	0.071	–	0.061	0.124	0.098	-0.053	–
GSTT1 (UniProt P30711)	0.014	–	0.07	0	–	0.332 (active)	0.19	0.002	0.017	-0.003	-0.118	-0.015	0.023	0.029	0.003	0.027	0.1	0.19	-0.061	0.026
GPS2 (UniProt Q13227)	-0.108	0.018	–	–	-0.114	0.019	0.208	–	-0.221	0.047	-0.067	0.135	0.008	0.152	-0.044	–	–	–	–	0.31 (active)
GOLGA6B (UniProt A6NDN3)	0.088	-0.115	–	–	-0.003	0.05	0.036	–	–	-0.139	-0.092	–	0.012	0.102	–	0.144	–	0.404	–	–
FBXO9 (UniProt Q9UK97)	0.124	–	-0.027	–	–	0.028	–	-0.046	-0.071	-0.081	0.466 (active)	-0.169	0.007	0.077	0.012	0.036	-0.03	-0.151	0.079	-0.057
FGG (UniProt P02679)	–	–	–	–	–	–	–	–	–	–	–	-0.068	–	–	-0.001	-0.367	–	-0.153	–	-0.052
IGF2 isoform 3 (UniProt P01344)	0.041	–	–	–	–	-0.07	–	–	–	-0.13	–	–	–	–	–	–	0.175	–	0.03	–
GSE1 (UniProt Q14687)	–	–	-0.063	–	–	–	–	0.008	–	–	–	–	0.224	–	–	–	0.033	–	-0.046	-0.066
